Screening data: PubChem, National Center for Advancing Translational Sciences (NCATS)
This is a sample that favours compounds with a hit; in the whole collection about 10% have one here.
HP1b binding inh: inhibitors of HP1-beta chromodomain binding to methylated histone tails | 390,000 tested, 0.56% active | Potency, µM (series often up to 114 µM), usual class: inhibitors | AlphaScreen HP1-beta / biotin-H3K9me3 peptide binding; note: nearly all actives have a fitted effect of over 70% in size
Target sequence (P83916 whole entry, looked up): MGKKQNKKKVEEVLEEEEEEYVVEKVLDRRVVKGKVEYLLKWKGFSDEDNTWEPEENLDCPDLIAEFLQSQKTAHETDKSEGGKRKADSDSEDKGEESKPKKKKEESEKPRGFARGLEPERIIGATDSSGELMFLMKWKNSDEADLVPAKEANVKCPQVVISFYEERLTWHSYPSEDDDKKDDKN
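HP1-beta protein (50 nM final) preincubated 30 min at room temperature with biotinylated H3(1-18)K9me3 peptide (50 nM) in PBS pH 7.4, 0.01% Tween-20, then compound added for 30 min. AlphaScreen streptavidin donor/nickel chelate acceptor beads (10 ug/mL final), 30 min dark, luminescence read.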
Six1-Eya2 blk: blocks human Six1 binding to Eya2; activity change, % (test concentration not listed); AlphaScreen GST-Six1/His-Eya2 binding, biochemical; active compounds read low; Q15475+O00167; 360,000 tested, 0.56% active; in the data active = activity change below about -65%; inconclusive = mostly about -30% to -63%
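Compounds are tested against tagged Six1 and Eya2 proteins bridged by glutathione donor and nickel acceptor beads; after a one-hour incubation at 37 °C without light, AlphaScreen emission is recorded.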
BAZ2B inh: blocks human BAZ2B | AID 504333 | AlphaScreen BAZ2B-H3K14Ac peptide displacement | Potency, µM (top dose mostly 114 µM), hits mostly inhibitors | Q9UIF8 | 360,000 tested, 4.4% active; note: nearly all actives have a fitted effect of over 60% in size
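AlphaScreen luminescence quantifies BAZ2B engagement of H3K14Ac peptide; the protein and biotinylated peptide are both at 50 nM final, buffer PBS pH 7.4 with 0.01% Tween-20, all steps at room temperature.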
G9a inh: G9a (human) methyltransferase inhibition. Q96KQ7. G9a H3K9 monomethylation, AlphaScreen, 2 h. Potency, µM (doses to about 102 µM), usual class: inhibitors. 350,000 tested, 8.8% active. AID 504332; note: nearly all actives have a fitted effect of over 75% in size
Target sequence (Q96KQ7 913-1193 limits assumed): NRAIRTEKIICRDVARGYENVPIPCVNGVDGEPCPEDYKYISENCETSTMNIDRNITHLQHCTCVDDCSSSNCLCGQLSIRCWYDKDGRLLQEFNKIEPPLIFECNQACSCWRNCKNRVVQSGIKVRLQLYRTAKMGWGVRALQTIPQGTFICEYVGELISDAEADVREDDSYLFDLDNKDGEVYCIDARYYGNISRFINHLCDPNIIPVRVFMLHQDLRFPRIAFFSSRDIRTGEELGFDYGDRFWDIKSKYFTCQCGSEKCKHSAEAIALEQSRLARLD
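G9a (20 nM) preincubated 15 min RT with compounds, then 500 nM biotinylated H3K9 peptide and 20 uM SAM added; 2 h RT reaction. Monomethyl-H3K9 product detected by AlphaScreen with anti-H3K9me1 antibody, streptavidin donor and anti-rabbit IgG acceptor beads.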
CtBP-E1A inh: CtBP/E1A binding inhibition | AlphaScreen GST-E1A/His-CtBP binding, 1536-well; active compounds read low | activity change, % (test concentration not listed) | 340,000 tested, 0.49% active | AID 651724; in the data active = activity change below about -65%; inconclusive = mostly about -30% to -63%
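Steps: dispense buffer (Tris pH 8.0, NaCl 300 mM, TCEP 1 mM, BSA, Tween 20); add 5X protein mix (GST-E1A, His-CtBP, 125 nM each); pin 23 nL compound; 2 h at 37 °C, dark; add 5X beads (50 ug/mL); 1 h; read.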
JMJD2A Tudor: blocks the human JMJD2A Tudor domain; O75164; AlphaScreen JMJD2A-Tudor / H3K4me3 peptide binding; Potency, µM (series often up to 114 µM), usual class: inhibitors; 390,000 tested, 4.4% active; AID 504339; note: nearly all actives have a fitted effect of over 50% in size
Large screens that a line does not name were inactive. Unless noted, calls come from the whole dose curve; as a rule, active = well fitted inhibition curve with a large enough effect; inconclusive = small, poorly fitted or top-dose-only effect; inactive = no such curve, though single readings can be large or run the other way.

CCOC(=O)[C@]12CCCC=C1N(CCC1=CCCCC1)C(=O)[C@H](CC(=O)N1CCN(C(=O)C3CC3)CC1)C2	none (no result: HP1b binding inh, BAZ2B inh, G9a inh, JMJD2A Tudor)
O=C(Nc1ccccc1F)C1CCCN(S(=O)(=O)c2ccccc2)C1 (stereo not given)	JMJD2A Tudor 13µM
COc1ccc2c(c1)c(CC(=O)Nc1cccc(F)c1C)c(C)n2C(=O)c1ccc(Cl)cc1	none (no result: Six1-Eya2 blk, CtBP-E1A inh)
COCCNCCCOc1ccc(Br)cc1Cl	HP1b binding inh inconclusive, BAZ2B inh inconclusive, G9a inh 10µM, JMJD2A Tudor 3.2µM
CCn1c(=O)c(=O)[nH]c2cc(C(=O)NCC3CCCCC3)ccc21	G9a inh inconclusive
CC1(C)CC(=O)C(C(c2ccccc2F)C2C(=O)CC(C)(C)CC2=O)C(=O)C1	none (no result: G9a inh)
COC(=O)/C=C1\N/C(=N\c2nc(C)cc(C)n2)N(c2ccccc2)C1=O	none
CCC(C(=O)NCCc1ccc(OC)c(OC)c1)n1nc(C)n2c(cc3occc32)c1=O (stereo not given)	none
Cc1cccc(-n2c3nc(=O)[nH]c(=O)c-3cc3c(Cl)cccc32)c1C	none (no result: Six1-Eya2 blk, CtBP-E1A inh)
Cc1onc(-c2ccccc2Cl)c1C(=O)O/N=C(\N)c1cccc([N+](=O)[O-])c1	none (no result: HP1b binding inh, BAZ2B inh, G9a inh, JMJD2A Tudor)
O=C(Nc1cccc(Cl)c1)c1ccc(NCCCN2CCOCC2)c([N+](=O)[O-])c1	HP1b binding inh inconclusive, Six1-Eya2 blk inconclusive, BAZ2B inh 45µM, CtBP-E1A inh inconclusive, JMJD2A Tudor inconclusive
COc1cc(C)cc(C(=O)C=Cc2ccccc2)c1O	HP1b binding inh inconclusive, JMJD2A Tudor 56µM (no result: BAZ2B inh, G9a inh)
COC(=O)c1ccc(OC(=O)CCS(=O)(=O)c2ccc(C)cc2)cc1	G9a inh 35µM
CCC(=O)NC(=S)Nc1ccc(S(=O)(=O)N2CCN(C)CC2)cc1	none
COc1cccc(C(=O)Nc2ccc3nc(SCC(=O)N4CCOCC4)sc3c2)c1	none (no result: Six1-Eya2 blk, CtBP-E1A inh)
Nc1cc2c(cc1Br)-c1ccc(F)cc1C2O (stereo not given)	none (no result: BAZ2B inh, G9a inh)
CSc1ccc(NC(=O)c2cccnc2)cc1C#N	G9a inh 50.1µM
CCC1CCCCN1CCn1c(=S)[nH]c2cc(OC)c(OC)cc2c1=O (stereo not given)	G9a inh 50.1µM, JMJD2A Tudor inconclusive
O=C(O)/C=C/c1ccc(-c2cccc(C(F)(F)F)c2)o1	G9a inh 45µM
COc1ccc(C(=O)N2CCC3(CC2)CCN(c2ccncc2)CC3)cc1	none (no result: HP1b binding inh, Six1-Eya2 blk, BAZ2B inh, CtBP-E1A inh, JMJD2A Tudor)
CCc1ccccc1NC(=O)c1oc(=O)c2ccccc2c1-c1ccccc1	none (no result: Six1-Eya2 blk, CtBP-E1A inh)
CSc1ncc(C(=O)Nc2cccnc2)c(C(F)(F)F)n1	none
CCCC1=NN2C(=N)/C(=C\c3cc(C)n(Cc4ccccc4)c3C)C(=O)N=C2S1	none (no result: CtBP-E1A inh)
CCN1C(=O)/C(=C2\SC(=S)N(NC(=O)c3ccccc3O)C2=O)c2ccccc21	HP1b binding inh 22µM, Six1-Eya2 blk -90, BAZ2B inh 25µM, G9a inh 16µM, CtBP-E1A inh -97, JMJD2A Tudor 1.8µM
COc1ccc(-c2nc3c4cnn(-c5ccccc5F)c4ncn3n2)cc1	none (no result: Six1-Eya2 blk, CtBP-E1A inh)
CCN(CC)c1ccc(-n2c(C)cc(C=O)c2C)cc1	HP1b binding inh inconclusive, Six1-Eya2 blk inconclusive, BAZ2B inh inconclusive, G9a inh 45µM
O=C1C=C(c2ccc(C(=O)O)c(Cl)c2)C[C@@H](c2ccc3c(c2)OCO3)C1	JMJD2A Tudor 70.8µM (no result: BAZ2B inh, G9a inh)
c1ccc(-c2nn3c(C4CCCCC4)nnc3s2)nc1	none
O=C(Nc1nc2c(s1)CN(Cc1ccccc1)CC2)C1CCC1	BAZ2B inh inconclusive, G9a inh 45µM
Cc1ccc(N2C(=O)[C@@H]3[C@H](C2=O)C2CCCN2[C@@H]3C(=O)c2ccccc2)cc1 (stereo not given in full)	BAZ2B inh inconclusive, JMJD2A Tudor 56µM
COc1cccc(CNS(=O)(=O)c2ccc3[nH]c4c(c3c2)CCCCC4)c1	HP1b binding inh inconclusive, G9a inh inconclusive, JMJD2A Tudor inconclusive (no result: Six1-Eya2 blk, CtBP-E1A inh)
O=C(O)C1Nc2c(O)cccc2C2C=CCC12 (stereo not given)	HP1b binding inh 28µM, BAZ2B inh 1.6µM, G9a inh 10µM, CtBP-E1A inh -82, JMJD2A Tudor 2.5µM
COc1ccccc1CNC(=O)Cn1c(=O)oc2cc(S(=O)(=O)N3CCC(C)CC3)ccc21	none (no result: Six1-Eya2 blk, CtBP-E1A inh)
C(=N\Nc1nc(N2CCOCC2)nc(N2CCOCC2)n1)/c1ccco1	BAZ2B inh inconclusive (no result: HP1b binding inh, Six1-Eya2 blk, CtBP-E1A inh, JMJD2A Tudor)
COc1ccc(NC(=O)c2ccccc2NS(=O)(=O)c2ccc(C)cc2)c([N+](=O)[O-])c1	BAZ2B inh inconclusive, G9a inh 3.2µM, JMJD2A Tudor inconclusive
NC(=O)c1oc2ccccc2c1NC(=O)C1CCCCC1	none
O=C(/C=C/c1ccccc1)CCN1CCOCC1	JMJD2A Tudor 89µM (no result: BAZ2B inh, G9a inh)
Cc1ccc(N2CC(C(=O)Nc3nnc(SCC(=O)N4CCOCC4)s3)CC2=O)cc1 (stereo not given)	G9a inh 45µM
COc1ccc(-n2c(COc3cccc(C)c3)nnc2SCC(=O)O)cc1	none
COc1cc(C(C)=O)ccc1OCC(O)CN(CCO)Cc1ccccc1 (stereo not given)	none (no result: BAZ2B inh)
CC(NC(=O)CCn1c(=S)[nH]c2ccsc2c1=O)c1ccccc1 (stereo not given)	G9a inh 28µM
O=C(CCC(=O)CCN1CCCCC1)CCN1CCCCC1	HP1b binding inh inconclusive, G9a inh 13µM
Cc1ccc2nc(-c3ccc(O)c(O)c3)cn2c1	HP1b binding inh inconclusive, BAZ2B inh 50.1µM, JMJD2A Tudor 22.4µM (no result: G9a inh)
COc1cc2cc3c(N)c(C(=O)Nc4sc(C)c(C)c4C#N)sc3nc2cc1OC	HP1b binding inh inconclusive, Six1-Eya2 blk inconclusive, BAZ2B inh 56µM, CtBP-E1A inh inconclusive, JMJD2A Tudor 79µM
CCN(CC)c1ccc(CN2CCCCCC2)cc1	BAZ2B inh inconclusive, JMJD2A Tudor inconclusive
N#Cc1c(Sc2ncc(C(F)(F)F)cc2Cl)nsc1C/C=N\OCc1ccccc1Br	BAZ2B inh 45µM, G9a inh 20µM, JMJD2A Tudor inconclusive
CN1C(C(=O)Nc2ccc(C(=O)O)cc2)=C(O)c2ccccc2S1(=O)=O	G9a inh inconclusive, JMJD2A Tudor 79.4µM
CCCOC(c1ccccc1)(c1ccccc1)C(Oc1nc(C)cc(C)n1)C(=O)O (stereo not given)	G9a inh 71µM
Cc1ccc(O)c(N/C=C/C(=O)c2ccc(F)cc2)c1	G9a inh 35µM
Cc1ccc(C2=NN(C(=O)CCl)C(c3cccs3)C2)o1 (stereo not given)	G9a inh 13µM
